# Measured values published in PubChem BioAssay (NCATS).
# Inconclusive results are not listed. Entries that show only a call come without a potency. Values without a mark were called inactive. Activity calls are given as the source filed them. Calls follow the shape of the dose curve; as a rule, active = well fitted curve in the direction sought with a large enough effect; inconclusive = small, poorly fitted or top-dose-only effect, or another doubt; inactive = no such curve, though single readings can be large; an effect the other way counts as inactive or inconclusive. Numbered stars: 1 amine (or outer) side, 2 acyl side, 3 side chain; on linkers, the order of the positions; unused ones are H or OH. Square brackets hold non-standard residues; d marks the D form. Peptide text beside a SMILES is read from it. X3 = CC(CC(O[*:1])C(=O)[*:2])C(=O)O; NMeV = CN[CH](C(=O)O)C(C)C; NMeA = CN[CH](C)C(=O)O; βAla = NCCC(=O)O
# Experiments:
# [1] = molecular target: Cellular tumor antigen p53 (Homo sapiens) (UniProt P04637); assay: Primary qHTS for small molecule compounds that upregulate eGFP-tagged delta133p53alpha (in N-terminal) cells. (AID 2060322); conditions: NCI-H358 eGFP-delta133p53alpha fluorescence, 24 h; activation: hits give high values; also: nearly all actives have a fitted effect of over 75% in size; also: potency is read from the fitted curve at half-maximal effect;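 as to activation: cells pre-induced with doxycycline then dosed without doxycycline; series mostly up to about 56 µM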
# Procedure, shortened: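 NCI-H358 cells pre-induced 24 h with 10 ng/ml doxycycline for eGFP-delta133p53alpha, plated dox-free and exposed 24 h at 37C to titrated compounds. Fixed, Hoechst-stained; gated GFP peak intensity by laser scanning cytometry, normalized to DMSO (0%) and 57.5 uM 5-azacytidine (100%).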
# [2] = molecular target: Aldehyde dehydrogenase, mitochondrial (Homo sapiens) (UniProt P05091); assay: qHTS for Inhibitors of the Aldehyde Dehydrogenase Family (ALDH2) Primary screen (AID 2061308); also: nearly all actives have a fitted effect of over 55% in size
# [3] = molecular target: Retinaldehyde dehydrogenase 3 (Homo sapiens) (UniProt P47895); assay: qHTS for Inhibitors of the Aldehyde Dehydrogenase Family (ALDH1A3) Primary screen (AID 2061315)
# Sequence of Cellular tumor antigen p53 (Homo sapiens) (P04637 whole entry, looked up): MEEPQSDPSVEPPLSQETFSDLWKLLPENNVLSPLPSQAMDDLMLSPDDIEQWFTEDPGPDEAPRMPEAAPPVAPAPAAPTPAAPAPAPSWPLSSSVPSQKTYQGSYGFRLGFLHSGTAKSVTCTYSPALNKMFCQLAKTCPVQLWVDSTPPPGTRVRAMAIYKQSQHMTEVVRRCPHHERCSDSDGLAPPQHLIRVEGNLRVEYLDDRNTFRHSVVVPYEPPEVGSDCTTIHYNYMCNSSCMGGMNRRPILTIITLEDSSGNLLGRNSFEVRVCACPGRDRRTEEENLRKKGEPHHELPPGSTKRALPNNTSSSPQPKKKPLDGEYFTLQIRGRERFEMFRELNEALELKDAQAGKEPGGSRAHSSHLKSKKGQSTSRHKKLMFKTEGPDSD
SMILES,activation [1] [%],Potency [2],Potency [3],Potency [1]
CCCCn1cc(C(=O)c2cccc3ccccc23)c2ccccc21,0.955,inactive,inactive,–
COCC1OC(=O)c2coc3c2C1(C)C1=C(C3=O)C2CCC(=O)C2(C)CC1O (configuration not stated),-7.63,inactive,inactive,–
COC(=O)N1CCN(C(=O)Cc2ccc(Cl)c(Cl)c2)[C@@H](CN2CCCC2)C1,1.91,inactive,inactive,–
O=C1N[C@@H](Cc2ccccc2)CN2CCCC[C@@H]12,-9.16,inactive,inactive,–
CCC1(O)CCC2C3CCC4=CC(=O)CCC4C3CCC21CC (configuration not stated),-2.33,inactive,inactive,–
CC(=O)OC[C@]12[C@H](OC(C)=O)C(=O)[C@@H]3[C@@H](O)[C@@]14O[C@@]3(C)COC(=O)c1cccnc1[C@@H](C)[C@H](C)C(=O)O[C@@H]([C@H](OC(C)=O)[C@@H]2OC(C)=O)[C@]4(C)O,21.4,inactive,inactive,–
CCC(C)C1NC(=O)C2CCCN2C(=O)C(CC(C)C(=O)O)OC(=O)CCNC(=O)C(C)N(C)C(=O)C(C(C)C)N(C)C1=O (configuration not stated) (cyclo([X3]PI[NMeV][NMeA][βAla]); configuration not given here),-10.7,inactive,inactive,–
CN1CCc2cc3c(cc2C1C1OC(=O)c2c1ccc1c2OCO1)OCO3 (configuration not stated),-26,inactive,inactive,–
CC1=C2C(=O)C3[C@@H](CC=C4C[C@@H](O)CC[C@@]43C)[C@@H]2CC[C@]12O[C@@H]1C[C@H](C)CN[C@H]1[C@H]2C (some centres not stated),4.58,inactive,inactive,–
C[C@]12CC[C@H](OC3OC(CO)C(O)C(O)C3OC3OC(CO)C(O)C(O)C3O)C[C@@H]1CC[C@@H]1C2CC[C@]2(C)[C@@H](C3=CC(=O)OC3)CC[C@]12O (some centres not stated),13.4,inactive,inactive,–
C[C@H]1C(=O)O[C@H]2[C@H](O)[C@]34C5OC(=O)[C@]3(O[C@@H]3OC(=O)[C@H](O)C34[C@H](C(C)(C)C)[C@H]5O)C12O (some centres not stated),-12.2,inactive,inactive,–
COc1ccsc1CNCC[C@@]1(c2ccccn2)CCOC2(CCCC2)C1,-0.333,inactive,inactive,–
CC(=O)OC[C@]12C[C@H](O)C(C)=C[C@H]1O[C@@H]1[C@H](O)[C@@H](O)[C@@]2(C)[C@]12CO2,–,inactive,inactive,6590 nM (active)
CO[C@H]1C[C@H](O[C@H]2CC[C@]3(C=O)[C@H]4CC[C@]5(C)[C@@H](C6=CC(=O)OC6)CC[C@]5(O)[C@@H]4CC[C@]3(O)C2)O[C@H](C)[C@H]1O,-29.8,inactive,inactive,–
COC(=O)C1(C)CCC(=O)C2(C)c3c(O)cc(C(C)C)cc3C(O)C(OC(C)=O)C12 (configuration not stated),22.9,inactive,inactive,–
CC(=O)OC[C@]12C[C@H](OC(=O)CC(C)C)C(C)=C[C@H]1O[C@@H]1[C@H](O)[C@@H](OC(C)=O)[C@@]2(C)[C@@]12CO2,–,inactive,inactive,82.8 nM (active)
O=C1Nc2ccc3ncsc3c2/C1=C/c1cnc[nH]1,–,inactive,inactive,2390 nM (active)
CC(=O)O[C@@H]1[C@H]2CC[C@H]3[C@@](C)(O)[C@@H]4C[C@H](O)C(C)(C)[C@@]4(O)[C@H](O)C[C@@]13C[C@@]2(C)O,6.87,inactive,inactive,–
CC(C)(C)c1cc(C(C)(C)C)c2c(c1)C(O)(C(F)(F)F)C(=O)O2 (configuration not stated),23.2,inactive,inactive,–
C=C1C(=O)CC2OC2(C)CC2OC(=O)C(=C)C2C(O)C1OC(=O)/C(C)=C\C (configuration not stated),–,inactive,inactive,18600 nM (active)
CC1C/C=C/C(O)C(O)CC/C=C/c2cc(O)cc(O)c2C(=O)O1 (configuration not stated),-10.7,inactive,inactive,–
CC1=C[C@H]2O[C@@H]3C[C@H]4OC(=O)/C=C/C=C/C(=O)OCC/C(C)=C/C(=O)OC[C@@]2(CC1)[C@]4(C)[C@]31CO1,–,inactive,inactive,16.5 nM (active)
O=C1C[C@@H]2OCC=C3CN4CC[C@]56c7ccccc7N1[C@H]5[C@H]2[C@H]3C[C@H]46,-3.57,inactive,inactive,–
C[C@]12CC[C@H]3[C@@H](CCC4=C/C(=N/OCC(=O)O)CC[C@@]43C)[C@@H]1CC[C@@H]2O,13.7,inactive,inactive,–
